Data as given in PubChem BioAssay (NCI).
The panel holds about 79,000 compounds, 15% with a hit somewhere; the sample as a whole holds those more often. No stated cut-off is given here; in the data, active means growth inhibition above about 70%; inactive means the rest.

Tests used:
[1] = NCI Yeast Anticancer Drug Screen. Data for the rad50 strain (AID 155);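 further: 0% = growth of vehicle-only cultures of the same strain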; settings: S. cerevisiae rad50 strain growth inhibition, stronger effect = higher value; at 50.0 µM unless noted
How it was run: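 Relative growth inhibition (compound vs vehicle) was measured in yeast with a defined repair-gene alteration.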

[2] = NCI Yeast Anticancer Drug Screen. Data for the mec2-1 strain (AID 157); settings: S. cerevisiae mec2-1 strain, stronger effect = higher value; at 50.0 µM unless noted
How it was run: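 Readout is yeast growth inhibition, normalised to vehicle-treated controls, in the mec2-1 strain exposed to compound.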

[3] = NCI Yeast Anticancer Drug Screen. Data for the sgs1 mgt1 strain (AID 161);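 further: 0% = growth of cultures given vehicle only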; settings: S. cerevisiae sgs1 mgt1 strain, stronger effect = higher value; at 50.0 µM unless noted
How it was run: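 Yeast cells carrying a defined DNA-repair defect were exposed to test compounds. Growth inhibition was measured relative to vehicle-treated controls.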

[4] = NCI Yeast Anticancer Drug Screen. Data for the cln2 rad14 strain (AID 165);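 further: 0% = growth equal to vehicle treated cultures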; settings: S. cerevisiae cln2 rad14 strain, stronger effect = higher value; at 50.0 µM unless noted
How it was run: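 Relative to vehicle controls, growth inhibition of compound-treated cln2 rad14 yeast was recorded.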

[5] = NCI Yeast Anticancer Drug Screen. Data for the bub3 strain (AID 167); settings: S. cerevisiae bub3 mutant strain, stronger effect = higher value; at 50.0 µM unless noted
How it was run: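 Screening used yeast with an engineered genetic alteration affecting cell cycle control. Compound-exposed cultures were compared with vehicle cultures, and reduced growth was taken as inhibition.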

[6] = NCI Yeast Anticancer Drug Screen. Data for the mlh1 rad18 strain (AID 175); settings: S. cerevisiae mlh1 rad18 strain growth inhibition, stronger effect = higher value; at 50.0 µM unless noted
How it was run: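 Test agents were incubated with a yeast strain of defined genotype (DNA damage repair defect). Inhibition of growth was derived by comparison with vehicle-exposed cultures.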

Measured: growth inhibition

CN(C)c1ccccc1C(=O)N/N=C\c1ccc(-c2ccccc2)cc1
inactive: [1] 7.05% | [2] 4.95% | [3] 0.6% | [4] 12.3% | [5] 0.35% | [6] 19.6%

N#CC1=C(N)OC(C2CC2)=C(C#N)C1c1ccco1 (stereo not drawn)
inactive: [1] -9.75% | [2] -14.1% | [3] -11.1% | [4] 4.45% | [5] -24.8% | [6] -11.9%

O=P(O)(O)OC1OC(CO)C(O)C(O)C1O (stereo not drawn)
inactive: [1] -16.5% | [2] -26.2% | [3] -3.9% | [4] -25.6% | [5] -24.8% | [6] -4.75%
